Test results as given in PubChem BioAssay (NCATS).
Records with an inconclusive call do not appear. Where a call stands in place of a potency, no number is given. Values without a mark were called inactive. Activity calls are given as the source filed them. Unless noted, calls follow the shape of the dose curve; as a rule, active = well fitted curve in the direction sought with a large enough effect; inconclusive = small, poorly fitted or top-dose-only effect, or another doubt; inactive = no such curve, though single readings can be large; an effect the other way counts as inactive or inconclusive.

Tested on: not listed separately
Test: P-glycoprotein substrates identified in KB-3-1 adenocarcinoma cell line, qHTS therapeutic library screen (AID 1346986); also: nearly all actives have a fitted effect of over 60% in size;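 also: potency is read from the fitted curve at half-maximal effect; potency is for cytotoxicity meaning loss of cell viability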
Settings: KB-3-1 parental cells viability, CellTiter-Glo, 72 h; series mostly up to 44.5 µM; activity change, negative = cytotoxicity: at the top concentration
Outline: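 Viability by CellTiter-Glo after 72 h compound exposure at 37 degree C, 5% CO2. Cytotoxic call: curve class -1.1 to -2.4, maximum response >50%, AC50 < 10 uM, compared across KB-3-1 and P-gp-overexpressing KB-8-5-11.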
With CC(=O)OCC(=O)Nc1cc(C#N)cc(NC(=O)COC(C)=O)c1Cl the “outcome” value was “inactive”.
With CCN1C(=O)c2ccccc2C1Nc1ccc(OCCN2CCCCC2)cc1 (stereo not drawn) the “outcome” value was “inactive”.
For CC(=O)Nc1ccn(C2COC(COC(=O)c3ccccc3)O2)c(=O)n1 (stereo not drawn), the “outcome” value was “inactive”.
In the case of O=C(CCCCCCCCC#CI)Oc1ccccc1, the “outcome” value is reported as “inactive”.
With CN(CC1(C)CCCO1)S(=O)(=O)c1ccc(Cl)c(S(N)(=O)=O)c1 (stereo not drawn) the “outcome” value was “inactive”.
In the case of O=C(O)Cc1ccccc1Oc1ccc(Cl)cc1Cl, the “outcome” value is reported as “inactive”.
For CO/N=C(/C(=O)N[C@@H]1C(=O)N2C(C(=O)O)=C(Cn3nnc(C)n3)CS[C@H]12)c1csc(N)n1, the “outcome” value was “inactive”.
For CC(C)=CCNc1ncnc2c1ncn2[C@@H]1O[C@H](CO)[C@@H](O)[C@H]1O, the Potency was 5.8 µM (active).
With C=CC[N+]1([C@H]2C[C@H]3[C@@H]4CC[C@H]5C[C@H](OC(C)=O)[C@@H](N6CCCCC6)C[C@]5(C)[C@H]4CC[C@]3(C)[C@H]2OC(=O)CC)CCCCC1 the “outcome” value was “inactive”.
With Cn1cnc2c(NCc3ccccc3)nc(NCCO)nc21 the “outcome” value was “inactive”.
In the case of COc1cc(NS(=O)(=O)c2ccc(N)cc2)nc(C)n1, the “outcome” value is reported as “inactive”.
For CN(C)c1cc2c(Nc3ccc4c(cnn4Cc4ccccc4)c3)ncnc2cn1, the “activity change, negative = cytotoxicity” value was -3.72%.
In the case of COc1cc(C(=O)OC(COCCC(C)C)CN2CCOCC2)cc(OC)c1OC (stereo not drawn), the “outcome” value is reported as “inactive”.
With CCCCCOc1ccc(C2SC(=O)NC2=O)cc1OCC (stereo not drawn) the “outcome” value was “inactive”.
In the case of CCOC(=O)c1ccc(OCCN2C[C@H](O)[C@@H](O)[C@H](O)[C@H]2CO)cc1, the “outcome” value is reported as “inactive”.
With CN(C)C(=O)CNC(=O)Cc1ccccc1 the “outcome” value was “inactive”.
In the case of CO[C@]1(NC(=O)CSC(F)F)C(=O)N2C(C(=O)O)=C(CSc3nnnn3CCO)CO[C@H]21, the “outcome” value is reported as “inactive”.
With CCCCC(O)/C=C(C)/C=C/C=C/C(=O)N1CCCC1=O (stereo not drawn) the “activity change, negative = cytotoxicity” value was 3.12%.
For CC(=O)O[C@@H]1C(=O)O[C@@H]2[C@H]1OC(=O)[C@@H]2OC(C)=O, the “outcome” value was “inactive”.
With Nc1ncnc2n[nH]c(Nc3ccc(F)cc3)c12 the Potency was “inactive”.

Tested on: not listed separately
Test: P-glycoprotein substrates identified in KB-8-5-11 adenocarcinoma cell line, qHTS therapeutic library screen (AID 1346987); also: nearly all actives have a fitted effect of over 65% in size; also: potency is read from the fitted curve at half-maximal effect
Settings: KB-8-5-11 (P-gp overexpressing) viability, CellTiter-Glo, 72 h; series mostly up to 44.5 µM; activity change, negative = cytotoxicity: at the top concentration
Outline: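 In this qHTS, P-gp-rich KB-8-5-11 cells received library compounds across a concentration range. Viability was quantified by luminescence after 72 h at 37 degree C.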
With CC(=O)OCC(=O)Nc1cc(C#N)cc(NC(=O)COC(C)=O)c1Cl the “outcome” value was “inactive”.
In the case of CC(=O)Nc1ccn(C2COC(COC(=O)c3ccccc3)O2)c(=O)n1 (stereo not drawn), the “activity change, negative = cytotoxicity” value is reported as 0.86%.
In the case of O=C(Nc1ccc(Cl)cc1)Nc1ccc(Cl)c(C(F)(F)F)c1, the Potency is reported as 20.6 µM (active).
With O=C(CCCCCCCCC#CI)Oc1ccccc1 the “outcome” value was “inactive”.
In the case of CN(CC1(C)CCCO1)S(=O)(=O)c1ccc(Cl)c(S(N)(=O)=O)c1 (stereo not drawn), the “activity change, negative = cytotoxicity” value is reported as -6.58%.
For O=C(O)Cc1ccccc1Oc1ccc(Cl)cc1Cl, the “outcome” value was “inactive”.
For CO/N=C(/C(=O)N[C@@H]1C(=O)N2C(C(=O)O)=C(Cn3nnc(C)n3)CS[C@H]12)c1csc(N)n1, the “activity change, negative = cytotoxicity” value was 5.85%.
In the case of CCCCCCCCCCCC[N+](C)(C)Cc1ccccc1, the “activity change, negative = cytotoxicity” value is reported as -29.6%.
With CC(C)=CCNc1ncnc2c1ncn2[C@@H]1O[C@H](CO)[C@@H](O)[C@H]1O the Potency was 5.8 µM (active).
For C=CC[N+]1([C@H]2C[C@H]3[C@@H]4CC[C@H]5C[C@H](OC(C)=O)[C@@H](N6CCCCC6)C[C@]5(C)[C@H]4CC[C@]3(C)[C@H]2OC(=O)CC)CCCCC1, the “outcome” value was “inactive”.
For Cn1cnc2c(NCc3ccccc3)nc(NCCO)nc21, the “activity change, negative = cytotoxicity” value was -3.12%.
With COc1cc(NS(=O)(=O)c2ccc(N)cc2)nc(C)n1 the “outcome” value was “inactive”.
For CO[C@@H]1[C@@H](OC)[C@H](C)[C@@](O)(CC(=O)O)O[C@H]1[C@H](C)[C@H]1O[C@@]2(CC[C@@](C)([C@H]3CC[C@@](C)([C@@H]4O[C@@H]([C@H]5O[C@](C)(O)[C@H](C)C[C@@H]5C)C[C@@H]4OC4C[C@H](OC)[C@@H](OC)[C@H](C)O4)O3)O2)C[C@H](O)[C@H]1C (stereo partly drawn), the Potency was 8.2 µM (active).
With COc1cc(C(=O)OC(COCCC(C)C)CN2CCOCC2)cc(OC)c1OC (stereo not drawn) the “activity change, negative = cytotoxicity” value was 8.71%.
For CCCCCOc1ccc(C2SC(=O)NC2=O)cc1OCC (stereo not drawn), the “activity change, negative = cytotoxicity” value was 5.23%.
In the case of CCOC(=O)c1ccc(OCCN2C[C@H](O)[C@@H](O)[C@H](O)[C@H]2CO)cc1, the “outcome” value is reported as “inactive”.
For CCCCCC(=O)O[C@]1(C(C)=O)CC[C@H]2[C@@H]3CCC4=CC(=O)CC[C@]4(C)[C@H]3CC[C@@]21C, the Potency was 10.3 µM (active).
With CN(C)C(=O)CNC(=O)Cc1ccccc1 the “outcome” value was “inactive”.
For CO[C@]1(NC(=O)CSC(F)F)C(=O)N2C(C(=O)O)=C(CSc3nnnn3CCO)CO[C@H]21, the “activity change, negative = cytotoxicity” value was 8.54%.
With CCCCC(O)/C=C(C)/C=C/C=C/C(=O)N1CCCC1=O (stereo not drawn) the “outcome” value was “inactive”.
In the case of CC(=O)O[C@@H]1C(=O)O[C@@H]2[C@H]1OC(=O)[C@@H]2OC(C)=O, the “outcome” value is reported as “inactive”.
With Nc1ncnc2n[nH]c(Nc3ccc(F)cc3)c12 the Potency was “inactive”.

Tested on: not listed separately
Test: Natriuretic polypeptide receptor (hNpr1) antagonism - Pilot counterscreen GloSensor control cell line (AID 1347045; calls by dose curve)
Settings: HEK293 cGMP GloSensor cells, SNP-stimulated luminescence, 20 min; series mostly up to 38.3 µM; activity change, negative = inhibition: at the top concentration
Outline: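 HEK293 cGMP-sensor cells; 2% GloSensor reagent 2 h RT; LOPAC compounds in 1:5 titrations 30-50 min; 50 uM SNP 20 min; luminescence pre-read and post-read.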
In the case of Cn1cnc2c(NCc3ccccc3)nc(NCCO)nc21, the “activity change, negative = inhibition” value is reported as 8.29%.
In the case of CN(C)c1cc2c(Nc3ccc4c(cnn4Cc4ccccc4)c3)ncnc2cn1, the “activity change, negative = inhibition” value is reported as 4.66%.
For Nc1ncnc2n[nH]c(Nc3ccc(F)cc3)c12, the “activity change, negative = inhibition” value was 11.4%.

Target: Atrial natriuretic peptide receptor 2 (Homo sapiens) (UniProt P20594)
Sequence (P20594 whole entry, looked up): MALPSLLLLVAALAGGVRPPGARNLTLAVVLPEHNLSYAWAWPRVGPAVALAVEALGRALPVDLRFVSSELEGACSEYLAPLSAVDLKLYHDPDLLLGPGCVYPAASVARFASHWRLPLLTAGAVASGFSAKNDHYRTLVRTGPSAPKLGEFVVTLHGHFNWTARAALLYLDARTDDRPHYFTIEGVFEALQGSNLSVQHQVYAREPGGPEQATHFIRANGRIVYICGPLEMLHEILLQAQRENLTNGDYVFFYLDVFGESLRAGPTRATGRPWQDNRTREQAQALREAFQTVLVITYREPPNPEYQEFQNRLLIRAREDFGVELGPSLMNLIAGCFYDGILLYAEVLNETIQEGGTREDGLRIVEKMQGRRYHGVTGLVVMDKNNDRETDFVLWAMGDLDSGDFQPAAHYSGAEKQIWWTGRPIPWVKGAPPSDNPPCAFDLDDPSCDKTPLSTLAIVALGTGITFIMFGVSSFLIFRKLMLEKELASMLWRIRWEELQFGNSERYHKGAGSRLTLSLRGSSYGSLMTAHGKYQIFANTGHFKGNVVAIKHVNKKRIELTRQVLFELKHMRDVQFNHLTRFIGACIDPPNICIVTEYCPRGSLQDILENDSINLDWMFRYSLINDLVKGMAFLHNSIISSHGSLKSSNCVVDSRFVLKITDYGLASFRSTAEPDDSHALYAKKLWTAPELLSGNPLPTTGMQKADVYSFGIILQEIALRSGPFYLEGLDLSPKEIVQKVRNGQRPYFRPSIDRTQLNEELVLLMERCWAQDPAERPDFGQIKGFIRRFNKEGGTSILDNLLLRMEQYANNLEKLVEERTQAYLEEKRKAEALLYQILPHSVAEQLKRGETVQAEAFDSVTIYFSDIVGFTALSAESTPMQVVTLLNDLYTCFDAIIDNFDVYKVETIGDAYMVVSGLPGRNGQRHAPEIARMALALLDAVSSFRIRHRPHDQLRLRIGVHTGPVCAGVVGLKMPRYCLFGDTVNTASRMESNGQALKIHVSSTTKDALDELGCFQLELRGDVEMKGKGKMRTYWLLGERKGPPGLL
Test: Natriuretic polypeptide receptor (hNpr2) antagonism - Pilot subtype selectivity assay (AID 1347050; calls by dose curve)
Settings: NPR2-expressing cells, cGMP antagonist-mode read-out; series mostly up to 38.3 µM; activity change, negative = inhibition: at the top concentration
Outline: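 Luminescence from a genetically encoded cGMP luciferase biosensor in hNpr2-expressing HEK293 cells is read before and 20 min after adding 1 nM hNppC. Test compounds, in interplate 1:5 titrations, are added 30-50 min ahead of the agonist.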
With Cn1cnc2c(NCc3ccccc3)nc(NCCO)nc21 the “activity change, negative = inhibition” value was 13.9%.
For CN(C)c1cc2c(Nc3ccc4c(cnn4Cc4ccccc4)c3)ncnc2cn1, the “activity change, negative = inhibition” value was -0.9%.
In the case of Nc1ncnc2n[nH]c(Nc3ccc(F)cc3)c12, the “activity change, negative = inhibition” value is reported as -4.2%.
